For 35 molecules, growth yield results are on record in the supplement of paper PMC8007513.

The assay concerns Trichoderma virens ATCC 9645. The experiment in a line: growth yield (OD600) relative to untreated control; higher = less growth inhibition. The note with it: compound concentration: 100 uM. The method, boiled down: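 A biocide at 200 ng ml^−1 was co-applied to some wells, and library compounds were present in all test wells at 100 μM final. The wells held 100 μl of Trichoderma virens ATCC 9645 spores at 15,000 spores ml^−1 in potato dextrose broth, grown at 30 °C in 96-well plates, with OD600 read at 40 h and 72 h. Results are relative growth against the control without either agent, averaged across duplicate screens.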

SMILES strings stand for the structures. Structures can show the parent of a compound that is named as a salt. ± gives the standard error. In all, about 1,300 compounds went through this assay and about 75 (6%) showed an effect of 50% or more. This is one part of a sample in which strong results are shown more often than they occur.

In turn, `CN(C)CCN(Cc1ccccc1)c1ccccn1` [Tripelennamine hydrochloride] displayed a growth yield (40 h) of 107 ± 1.4% and a growth yield (72 h) of 100 ± 1.6%.

`COc1cccc(N(C)C(=S)Oc2ccc3c(c2)CCCC3)n1` [Liranaftate]: the growth yield is, setting by setting: (40 h) 0%; (72 h) 0%.

For `Clc1ccc(C(Cn2ccnc2)OCc2c(Cl)cccc2Cl)c(Cl)c1` (stereo not given) [Isoconazole], the growth yield reads like this: (40 h) 2.06 ± 1.4%; (72 h) 1.68 ± 1.1%.

As to `O=C(O)COC(=O)Cc1ccccc1Nc1c(Cl)cccc1Cl` [Aceclofenac], the growth yield is 94.2 ± 2.1% (40 h) and 95.02 ± 0.42% (72 h).

Regarding `Nc1nc2c(ncn2COCCO)c(=O)[nH]1` [Acyclovir], the growth yield was 103.7 ± 0.48% (40 h) and 101 ± 1.7% (72 h).

Take `COc1ccccc1O` [Guaiacol]: the growth yield by setting is: (40 h) 103.9 ± 0.95%; (72 h) 102.7 ± 0.32%.

`C[N+](C)(CCOc1ccccc1)Cc1ccccc1.O=C([O-])c1cc2ccccc2cc1O` [Bephenium hydroxynaphthoate] returned a growth yield (40 h) of 73.2 ± 1.1% and a growth yield (72 h) of 79.6 ± 2.2%.

In the case of `Cc1ncc(CO)c(CO)c1O` [Pyridoxine hydrochloride], the growth yield (40 h) turned out to be 101.5 ± 0.16% and the growth yield (72 h) turned out to be 103.3 ± 0.52%.

Take `CC(N/C(=N\C#N)Nc1ccncc1)C(C)(C)C` (stereo not given) [Pinacidil]: the growth yield was 100 ± 2.2% (40 h) and 103 ± 0.21% (72 h).

In the case of `CN(C)CCOC(=O)COc1ccc(Cl)cc1` [Meclofenoxate hydrochloride], the growth yield was 95.1 ± 2.1% (40 h) and 92.1 ± 3.6% (72 h).

Regarding `O=C(Cn1ccnc1[N+](=O)[O-])NCCO` [Etanidazole], the growth yield reads like this: (40 h) 101 ± 2.2%; (72 h) 98 ± 1.9%.

`CCCCN(CCCC)CCC(O)c1cc2c(Cl)cc(Cl)cc2c2cc(C(F)(F)F)ccc12` (stereo not given) [Halofantrine hydrochloride]: the growth yield amounted to 25.6 ± 6.2% (40 h) and 95.9% (72 h).

Consider `CN1CCC(=C2c3ccccc3Sc3ccccc32)CC1` [Pimethixene maleate], for which the growth yield reads like this: (40 h) 85.77 ± 0.64%; (72 h) 95.2 ± 1.9%.

Turning to `COc1ccnc(C[S+]([O-])c2nc3cc(OC(F)F)ccc3[nH]2)c1OC` (stereo not given) [Pantoprazole sodium], the growth yield turned out to be 88.2 ± 6.2% (40 h) and 94 ± 3.8% (72 h).

Consider `CCN(Cc1ccncc1)C(=O)C(CO)c1ccccc1` (stereo not drawn) [Tropicamide], for which the growth yield is, setting by setting: (40 h) 99.6 ± 1.8%; (72 h) 102 ± 1.1%.

`CNCC[C@@H](Oc1cccc2ccccc12)c1cccs1` [(R)-Duloxetine hydrochloride]: the growth yield runs as follows: (40 h) 99.1 ± 2.9%; (72 h) 107 ± 3.1%.

Take `COC(=O)[C@H]1[C@H]2C[C@@H]3c4[nH]c5cc(OC)ccc5c4CCN3C[C@H]2C[C@@H](OC(=O)c2cc(OC)c(OC)c(OC)c2)[C@@H]1OC` [Reserpine]: the growth yield by setting is: (40 h) 107 ± 5.4%; (72 h) 107 ± 2.8%.

With `c1ccc2[nH]c(-c3cscn3)nc2c1` [Tiabendazole], the growth yield is, setting by setting: (40 h) 1.43 ± 1.4%; (72 h) 1.26 ± 1.3%.

As for `CCOC(=O)[C@H](CCc1ccccc1)N[C@H]1CCc2ccccc2N(CC(=O)O)C1=O` [Benazepril hydrochloride], the growth yield came to 104 ± 3.5% (40 h) and 105 ± 2.1% (72 h).

`O=C(O)Cc1sc(-c2ccccc2)nc1-c1ccc(Cl)cc1` [Fentiazac]: the growth yield worked out at 63.1 ± 4.3% (40 h) and 88.8 ± 4.9% (72 h).

Consider `C#C[C@]1(O)CC[C@H]2[C@@H]3CCC4=Cc5oncc5C[C@]4(C)[C@H]3CC[C@@]21C` [Danazol], for which the growth yield reads like this: (40 h) 83.39 ± 0.79%; (72 h) 87.15 ± 0.32%.

Molecule `C/C(=C\C(=O)OCCCCCCCCC(=O)O)C[C@@H]1OC[C@H](C[C@@H]2O[C@H]2[C@@H](C)[C@H](C)O)[C@@H](O)[C@H]1O` [Mupirocin] came in with a growth yield (40 h) of 6.04 ± 2.9% and a growth yield (72 h) of 39.5 ± 8.5%.

With `N=C(N)N1CCc2ccccc2C1` [Debrisoquin sulfate], the growth yield turned out to be 97.5 ± 1.3% (40 h) and 101.8 ± 0.52% (72 h).

For the molecule `O=C(Nc1ccc([N+](=O)[O-])cc1Cl)c1cc(Cl)ccc1O` [Niclosamide], the growth yield turned out to be 96.1 ± 0.16% (40 h) and 96.59 ± 0.1% (72 h).

With `Cc1ccc2c(c1)c1c3n2CCNC3CCC1` (stereo not given) [Pirlindole mesylate], the growth yield by setting is: (40 h) 101 ± 1.1%; (72 h) 104 ± 2.5%.

In the case of `O=C(O)CCNC(=O)c1ccc(/N=N/c2ccc(O)c(C(=O)O)c2)cc1` [Balsalazide Sodium], the growth yield is, setting by setting: (40 h) 107 ± 1.4%; (72 h) 101.9 ± 0.84%.

Consider `CN(C)CCCN1c2ccccc2Sc2ccc(C(F)(F)F)cc21` [Triflupromazine hydrochloride], for which the growth yield (40 h) is 74.66 ± 0.32% and the growth yield (72 h) stood at 92.1 ± 2.1%.

As to `CC(C)(C)NC[C@@H](O)COc1cccc2c1CCCC2=O` [(+) -Levobunolol hydrochloride], the growth yield runs as follows: (40 h) 100.2 ± 0.16%; (72 h) 98.9 ± 0.1%.

In the case of `CC(C)N1CCN(c2ccc(OCC3COC(Cn4cncn4)(c4ccc(Cl)cc4Cl)O3)cc2)CC1` (stereo not given) [Terconazole], the growth yield is 82.44 ± 0.16% (40 h) and 88.4 ± 1.1% (72 h).

As to `CC(C(=O)O)c1ccc2c(c1)[nH]c1ccc(Cl)cc12` (stereo not given) [Carprofen], the growth yield was found to be 40.7 ± 15% (40 h) and 88.9 ± 8% (72 h).

As to `Cc1ncc([N+](=O)[O-])n1CC(O)CCl` (stereo not given) [Ornidazole], the growth yield turned out to be 99.8 ± 2.9% (40 h) and 103 ± 2.3% (72 h).

On to `CC(=O)Nc1ccc(CC(=O)O)cc1` [Actarit], for which the growth yield reads like this: (40 h) 106 ± 5.4%; (72 h) 102 ± 3.4%.

For `N=C(N)c1ccc(OCCCCCOc2ccc(C(=N)N)cc2)cc1` [Pentamidine isethionate], the growth yield runs as follows: (40 h) 1.91 ± 0.95%; (72 h) 1.78 ± 0.52%.

As to `OCC(O)CN1CCN(c2ccccc2)CC1` (racemic) [Dropropizine (R,S)], the growth yield amounted to 101 ± 1.6% (40 h) and 101.7 ± 0.63% (72 h).

In the case of `CCCCOC(=O)c1ccc(N)cc1` [Butamben], the growth yield reads like this: (40 h) 66.9 ± 1.8%; (72 h) 73 ± 2.5%.
